Reference: PubChem BioAssay AID540335 (Broad Institute, 2011)
The whole screen tested about 1,300 compounds, of which about 270 (21%) were called active.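 How the source made its calls: active means dose-dependent rise or fall in viability, either side of zero, with half-maximal concentration at or below a set limit; inconclusive means flat curve at 30 to 70% viability loss, or poor fit; inactive means flat within 30% either way, or potency beyond limit.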 Only a sample is shown. Results with a measured potency or affinity are listed apart.

Test: proliferation inhibition in MITF-low A375 cells – cell-based, cherry-pick samples, set 2, counter-screen for MITF modulator project, dose response (AID 540335);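 further: A375 human melanoma cells which do not depend on MITF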
Conditions: CellTiter-Glo ATP luminescence, 24 h; series mostly up to 35 µM

Compound	outcome
CN(C(=O)/C=C/c1ccc([N+](=O)[O-])s1)c1ccccc1	inactive
Cc1scc(C(=O)N/N=C/c2ccc([N+](=O)[O-])o2)c1C	inactive
CCCCCCN1C=CC(=C2C(=O)c3ccccc3C2=O)C=C1	inactive
O=C1CN(C(=O)Cn2ncc(Cl)c(Cl)c2=O)c2ccccc2N1	inactive
Cc1ccc(C(=O)N/N=C/c2ccc([N+](=O)[O-])s2)cc1	inactive
Cc1ccc(C)c(C(=O)Cn2ncc(Cl)c(Cl)c2=O)c1	inactive
Clc1cccc(-c2nc(-c3ccccn3)no2)c1	inactive
C=CCNc1nc(-c2ccccn2)nnc1-c1ccccc1	inactive
O=C(Nc1ccc(S(=O)(=O)N2CCCCCC2)cc1)c1[nH]ncc1[N+](=O)[O-]	inactive
O=C(O)c1ccc(N/N=C/c2ccc(OC(=O)c3cccc(Cl)c3)cc2)cc1	inactive
CC(C)CC(=O)NC(c1cccs1)c1ccc2cccnc2c1O (stereo unspecified)	inactive
O=C(CCl)Nc1ccc(Sc2ccc(NC(=O)CCl)cc2)cc1	inactive
COc1ccccc1-c1nc(-c2ccc(C)nc2OC)no1	inactive
COc1ccccc1-c1nnc(-c2ccc(C)cc2)o1	inactive
Cn1c(SC2=CS(=O)(=O)c3ccccc32)nc2ccccc21	inactive
CCN1CCc2c(sc(NC(=O)c3ccc(S(=O)(=O)N4CCCCCC4)cc3)c2C(=O)NC)C1	inactive
CC1(C)CC(NC(=O)c2ccc(Cl)c(S(=O)(=O)N(Cc3ccccc3)c3ccccc3)c2)CC(C)(C)N1	inactive
C#CC(=O)N(c1ccc(OC)cc1OC)C(C(=O)NC1CCCC1)c1cccs1 (stereo unspecified)	inactive
COc1ccc(C(C(=O)NC2CCCCC2)N(C(=O)CCl)c2ccc(OC)cc2)cc1 (stereo unspecified)	inactive
C(#Cc1ccccc1)C[N+]1(CC#Cc2cccc3ccccc23)CCCC1	inactive
CCOc1ccc2nc(C)cc(Nc3cccc([N+](=O)[O-])c3)c2c1	inactive
CC(=O)OCCNc1cc(Sc2nc3ccccc3[nH]2)c2nonc2c1[N+](=O)[O-]	inactive

Compound	outcome
O=C(Nc1cc(-c2nc3ncccc3o2)ccc1Cl)c1ccc([N+](=O)[O-])o1	inactive
O=C(O)c1cccc(N/N=C/c2ccc(OC(F)(F)F)cc2)c1	inactive
O=C(Cn1ncc(Cl)c(Cl)c1=O)NCC1CCCCC1	inactive
O=C(CSc1ccccn1)c1ccc2c(c1)OCO2	inactive
COc1ccc(C(=O)/C=C(\C)Nc2ccc3c(c2)OCO3)cc1	inactive
Cc1cc(C(=O)CN2C(=O)c3ccccc3S2(=O)=O)c(C)n1-c1ccccc1	inactive
Cc1cccnc1NC(=O)NC(=O)c1ccc(C(C)(C)C)s1	inactive
COc1ccc(CCn2c(=S)[nH]c3cc(C(=O)NCc4ccco4)ccc3c2=O)cc1OC	inactive
Cc1cc(C)c2sc(N(CCCN(C)C)C(=O)COc3ccc(Cl)cc3)nc2c1	inactive
CN(C)CCCNc1nc2sc3c(c2c(=O)n1CCc1ccccc1)CCCCC3	inactive
COc1ccc(-n2cc(-c3ccc(C)cc3)[n+]3c2SCC3)cc1	inactive
O=C(NCC1CCCCC1)C1(CC2CC(c3cccc(Br)c3)=NO2)CCNCC1 (stereo unspecified)	inactive
Cc1ccc(C(C)C)c(OCc2nn(CC(=O)c3ccc(Cl)cc3)c3[n+]2CCCCC3)c1	inactive
CCOC(=O)N1C(=O)[C@@](CC)(c2ccccc2)N1C(=O)OCC	inactive
O=C(N/N=C/c1ccc([N+](=O)[O-])o1)c1ccccc1-n1cccc1	inactive
COC(=O)C1=C(C)N(Cc2ccccc2)C(=NCC(C)C)N[C@H]1c1cccc(C(F)(F)F)c1	inactive
CCn1c(=O)c([N+](=O)[O-])c(Cl)c2ccccc21	inactive
COc1ccc(C(=O)/C=C/C(=O)N(CC(=O)NC2CCCCC2)Cc2cccs2)c(O)c1	inactive
Cc1cnc(NC(=O)c2nn(C)cc2[N+](=O)[O-])s1	inactive
O=C(CSCC(=O)Nc1ccccc1)N/N=C/c1c(O)ccc2ccccc12	inactive
Cn1cc(C(=O)N/N=C/c2c(O)ccc3ccccc23)ccc1=O	inactive
CCc1ccccc1NC(=O)CN(C)C(=O)Cn1ncc(Cl)c(Cl)c1=O	inactive

Compound	outcome
CC(=O)N(C)C1=C(N2CCOCC2)C(=O)c2ccccc2C1=O	inactive
COC(=O)c1ccc2c(c1O)C(=O)c1ccccc1C2=O	inactive
CCN(CC)CCNC(=O)c1ccc(NC(=O)c2cn(-c3ccccc3)nc2-c2cccs2)cc1	inactive
CCS(=O)(=O)c1ccc(N=Nc2ccc(O)c3ncccc23)c(OC)c1	inactive
O=[N+]([O-])c1ccc(-n2nnnc2-c2ccccc2)c([N+](=O)[O-])c1	inactive
CCN1CCN(c2ccc(S(=O)(=O)N3CCCCC3)cc2NC(=O)/C=C/c2cccc(OC)c2OC)CC1	inactive
CCN1CCN(c2ccc(S(=O)(=O)N3CCCCC3)cc2NC(=O)/C=C/c2ccc([N+](=O)[O-])cc2)CC1	inactive
O=C(N/N=C/c1ccc([N+](=O)[O-])s1)C(O)c1ccccc1 (stereo unspecified)	inactive
CC(/C=N/NC(=O)c1cc(-c2ccncc2)nc2ccccc12)=C\c1ccco1	inactive
O=C1C(Nc2ccccc2)=C(N2CCCCC2)C(=O)c2ccccc21	inactive
CN1CCN(C2=C(NS(=O)(=O)c3ccccc3)C(=O)c3ccccc3C2=O)CC1	inactive
CCN1c2ccccc2NC2C1C(C(C)=O)C(=O)N2c1ccc(Cl)cc1 (stereo unspecified)	inactive
CCc1ccc(NC2=CC(=O)C(=O)c3ccccc32)cc1	inactive
COC1=C(Nc2ccccc2)C(=O)c2ccccc2C1=O	inactive
COC1=C(Nc2ccc(O)cc2)C(=O)c2ccccc2C1=O	inactive
C=CCNC1=C(Cl)C(=O)c2ccccc2C1=O	inactive
CCNC1=C(Cl)C(=O)c2ccccc2C1=O	inactive
O=C(NC1=C(Nc2ccc(Cl)cc2)C(=O)c2ccccc2C1=O)c1ccccc1	inactive
COc1ccc(C(=O)/C=C/C(=O)N(CC(=O)NC2CCCCC2)CC2CCCO2)c(O)c1 (stereo unspecified)	inactive
CC1=NNC(=O)/C1=C\c1cn(-c2ccccc2)nc1-c1ccc(F)cc1	inactive
Cc1ccc(-c2c[n+](Cc3ccc(Cl)c(Cl)c3)c3n2CCC3)cc1	inactive
COc1cc(/C=C/C(=O)c2ccc3c(c2)OCCO3)cc(Br)c1OCC(=O)N(C)C	inactive
